Most compounds without a hit are left out; they make up all but 2.9% or so of the library.
Wnt act: activates Wnt/beta-catenin signaling in a reporter cell assay | 1.2% of 300,000 active | AID 743398 | activator, plate reader | activation, % at 9.35 µM; in the data active = activation above about 30%, passing the limit was not always enough;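 note: 0% = neutral control wells and 100% = positive control wells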
N-glyco inh: blocks N-linked glycosylation in D54 reporter cells; D54 ERlucT glycosylation luciferase reporter, 24 h; percent of 100 nM tunicamycin response; reporter increase, % at 12.5 µM; 0.23% of 360,000 active; AID 588692;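 active = mean luciferase reporter signal, scaled so untreated is 0 and the glycosylation-blocking control 100, at or above a set limit in every replicate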;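 note: luciferase carries N-glycosylation sites so blocking glycosylation raises the light; 0% = median of neutral control wells and 100% = median of 100 nM tunicamycin wells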
MITF act: activators of MITF-driven TRPM1 promoter activity in SK-MEL-5 cells | activation, % at 12.5 µM | SK-MEL-5 TRPM1-promoter luciferase, 24 h; % of positive control, neutral wells = 0 | 0.75% of 300,000 active | AID 588334;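 active = mean activation of at least 80% with every replicate also reaching 80%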;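 note: 0% = neutral control wells and 100% = parthenolide positive control wells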
TRPM1 prom inh: inhibitors of MITF-driven TRPM1 promoter in melanoma cells; AID 488899; inhibition, % at 12.5 µM; SK-MEL-5 TRPM1 promoter luciferase, 24 h; 0.83% of 330,000 active;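 active = mean inhibition across replicates of 60% or more, whatever share of single replicates reaches that level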
PfHsp90 yeast 2: reduces growth (ATP signal) of yeast expressing P. falciparum Hsp90; 0.32% of 310,000 active; S. cerevisiae expressing PfHsp90, BacTiter-Glo ATP, 48 h; yeast lacking PDR1 and PDR3 efflux regulators; AID 504621; inhibition, % at 9.4 µM;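 active = every replicate shows inhibition above about 80%, whatever the replicate mean, limit read from the data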;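 note: 0% = DMSO neutral controls and 100% = 20 µM radicicol positive controls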
NSD2 inh: inhibitors of human histone methyltransferase NSD2 | AID 743445 | O96028 | inhibition, % at 12.5 µM | NSD2 peptide methylation, AlphaScreen, 120 min | 0.54% of 310,000 active; in the data active = inhibition above about 50%
Alpha artifact: AlphaScreen assay artifact in NSD2 counter-screen; shares compounds with NSD2 inh; AlphaScreen artifact counterscreen, preloaded methylated H4 peptide; AC35, µM (doses to about 10 µM), for the others: at the top dose activity change, negative = signal loss; 9.4% of 1,500 active; call rule not given here
* = called active by the depositor; ? = inconclusive; nt = no result given.

SMILES	Wnt act	N-glyco inh	MITF act	TRPM1 prom inh	PfHsp90 yeast 2	NSD2 inh	Alpha artifact
O=C(c1coc(=O)c(Br)c1)N1CCCc2ccccc21	nt	-2	6	-5	1	52*	-4%
CCc1ccc2cccc3c2c1N=CN3C	0	8	nt	-7	12	112*	0%
CN(C)Cc1cc(O)c(CN(C)C)cc1O	0	2	nt	0	12	86*	1%
CCc1nc2ccc(C(=O)N3CCc4ccccc4C3)cc2nc1CC	nt	nt	nt	nt	nt	-1	nt
CCCCn1c(NC(=O)c2ccc(Br)o2)c(S(=O)(=O)c2ccccc2)c2nc3ccccc3nc21	nt	0	-8	10	-2	104*	1%
O=C1NN(c2ccc(Cl)cc2)C(=O)/C1=C\c1ccc(-c2cccc(C(=O)O)c2)o1	0	1	11	-10	-11	54*	-12%
COC(=O)[C@]12C[C@H](CC(=O)N3CCN(C(=O)c4ccco4)CC3)C(=O)N(Cc3ccccc3)C1=C[C@H](C(C)C)O[C@@H]2C1CC1	13	nt	nt	nt	nt	nt	nt
Cc1noc(C)c1S(=O)(=O)N1CCN(S(=O)(=O)c2ccccc2C#N)CC1	-2	-1	3	0	-21	107*	-1%
COc1cc(CNc2ncnc3c2ncn3[C@H]2CN(Cc3ccccc3)C[C@@H](COC(C)=O)O2)cc(OC)c1OC	-3	4	nt	nt	nt	0	nt
Oc1ccccc1/C=N/Nc1nc2ccccc2o1	?	-14	-9	12	-48	-3	nt
O=C1NC(Cc2ccc(O)cc2)c2nc3ccc(F)cc3c(=O)n2-c2cc3ccccc3cc21 (stereo unspecified)	-2	8	nt	nt	nt	nt	nt
COc1cc(/C=C/[N+](=O)[O-])ccc1OCc1cccc(C(=O)O)c1	nt	nt	nt	nt	nt	82*	-18%
CCOC(=O)C1=C(c2ccccc2)O/C(=C(\C(=O)OC)C(F)(F)F)S1	nt	-2	22	-16	-2	0	nt
Cc1c(-c2cccc(Cl)c2)nc2ccccc2c1C(=O)OC/C(O)=C(\C#N)c1nc2ccccc2[nH]1	-2	63*	-5	6	-2	56*	-9%
COc1ccc(NC(=O)Nc2ccccn2)cc1OC	16	2	42	-37	15	0	nt
COc1ccc(NC2=CC(c3cccc(OC)c3)N(c3ccc(OC)cc3)C2=O)cc1 (stereo unspecified)	nt	-1	-11	12	0	52*	-8%
Cc1ccc(S(=O)(=O)N2CCCCC2CCNC(=O)C(=O)Nc2ccccc2F)cc1 (stereo unspecified)	-10	13	-33	34	-22	95*	2%
O=C1CSC(c2ccc(Cl)cc2)N1c1cccnc1 (stereo unspecified)	-1	2	-5	6	0	nt	nt
COc1ccc(NC(=S)Nc2cccc3cnccc23)cc1	nt	5	2	-4	5	55*	4%
Cc1ccc(S(=O)(=O)N2CCN(C(C)CC(=O)O)CC2)cc1 (stereo unspecified)	-1	1	13	-13	11	-1	nt
CCOc1ccc(N)cc1OC	1	6	3	-9	1	56*	0%
Cn1cccc1C(=O)OCC(=O)Nc1ccc2c(c1)OCO2	7	1	1	-7	nt	2	nt
COc1ccc(NC(=O)CC2C(=O)N(C)C(=S)N2CCc2ccccc2F)cc1 (stereo unspecified)	0	0	9	-5	-6	-8	nt
c1coc(-c2nnc(-c3ccco3)nn2)c1	5	2	26	-30	-13	140*	-6%
COc1cc(/C=C2\SC(c3ccc(C)cc3)=NC2=O)cc(OC)c1O	0	6	1	-3	-17	6	nt
COc1ccc(C(=O)c2nccc3cc(OC)c(OC)cc23)cc1OC	nt	3	1	-2	-27	90*	-1%
COC1=C(Nc2ccc(OC)cc2)C(=O)c2ccccc2C1=O	?	-3	-27	31	27	66*	5.5µM*
COc1ccc(C2SCCN2S(=O)(=O)c2ccccc2)cc1 (stereo unspecified)	8	-1	-18	17	-35	99*	-1%
O=C(COC(=O)c1cccc(N2C(=O)C3CC=CCC3C2=O)c1)c1ccccc1 (stereo unspecified)	6	-3	26	-17	-5	-2	nt
